Assay results: PubChem BioAssay AID588458 (Sanford-Burnham Center for Chemical Genomics, 2011)
Out of some 360,000 compounds screened, about 3,000 (0.83%) were called active. The sample holds actives, similar compounds and a random draw of the others, so the mix is not that of the screen. Unmarked numbers belong to inactive results. Cut-off read from the data, not from the text of the source: active = inhibition above about 50%; inactive = the rest.

Target: DNA (cytosine-5)-methyltransferase 1 (Homo sapiens) (UniProt P26358)
Sequence (P26358 504-1616 limits assumed): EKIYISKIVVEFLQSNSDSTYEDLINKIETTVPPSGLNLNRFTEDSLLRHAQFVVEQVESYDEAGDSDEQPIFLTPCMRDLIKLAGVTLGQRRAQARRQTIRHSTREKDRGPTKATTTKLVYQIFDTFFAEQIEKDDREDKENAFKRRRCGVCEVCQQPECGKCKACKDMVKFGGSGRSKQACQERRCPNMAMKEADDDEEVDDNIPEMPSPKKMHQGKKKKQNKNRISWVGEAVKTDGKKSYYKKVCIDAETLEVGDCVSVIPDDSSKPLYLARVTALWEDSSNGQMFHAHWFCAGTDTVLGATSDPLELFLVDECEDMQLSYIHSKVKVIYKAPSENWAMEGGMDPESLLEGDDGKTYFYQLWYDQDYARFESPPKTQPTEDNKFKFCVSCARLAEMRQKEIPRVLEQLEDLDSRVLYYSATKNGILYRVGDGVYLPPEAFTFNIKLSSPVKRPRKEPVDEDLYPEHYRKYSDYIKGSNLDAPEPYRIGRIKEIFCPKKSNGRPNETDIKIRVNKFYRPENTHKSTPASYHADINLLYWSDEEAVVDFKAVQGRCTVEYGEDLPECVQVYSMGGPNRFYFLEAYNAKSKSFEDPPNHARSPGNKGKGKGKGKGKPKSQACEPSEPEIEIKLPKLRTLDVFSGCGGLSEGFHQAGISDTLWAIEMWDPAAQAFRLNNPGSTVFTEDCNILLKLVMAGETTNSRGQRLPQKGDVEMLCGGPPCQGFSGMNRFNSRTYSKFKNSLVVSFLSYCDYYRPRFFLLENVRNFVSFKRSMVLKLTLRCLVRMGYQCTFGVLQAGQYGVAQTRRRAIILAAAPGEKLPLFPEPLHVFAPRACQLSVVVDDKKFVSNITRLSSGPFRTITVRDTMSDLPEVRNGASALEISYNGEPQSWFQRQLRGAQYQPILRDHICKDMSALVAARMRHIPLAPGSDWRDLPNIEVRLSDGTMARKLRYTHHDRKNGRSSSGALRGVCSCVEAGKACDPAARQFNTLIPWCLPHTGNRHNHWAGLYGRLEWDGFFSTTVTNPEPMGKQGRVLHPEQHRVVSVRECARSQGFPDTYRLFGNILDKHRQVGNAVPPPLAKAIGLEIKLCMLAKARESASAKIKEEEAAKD
Experiment: inhibition of DNA methyltransferase DNMT1 – biochemical, molecular beacon, fluorescence, HinP1I cleavage, uHTS, primary screen (AID 588458)
Details: at 10 µM, stronger effect = higher value

Structure (SMILES)	inhibition (reported as % activation of signal)
COc1ccccc1CCNC(=O)C1CCN(C(=O)/C=C/c2ccccc2)CC1	-0.55%
Cn1cccc1Cc1nnc(SCC(=O)NCc2ccc3c(c2)OCO3)n1CCc1ccccc1	6.75%
O=C(COC(=O)CNS(=O)(=O)c1ccc(F)c(F)c1F)NC1CCCC1	1.29%
Cc1cc(C)nc(NS(=O)(=O)c2ccc(N/C=C\C(=O)c3cccs3)cc2)n1	-0.17%
O=C(CN1CCN(c2ncccn2)CC1)Nc1ccccc1C(F)(F)F	1.55%
CC(CCc1ccc(O)cc1)NCc1ccc(Cl)cc1Cl (centres undefined)	1.55%
O=C1NCC(Nc2ccccc2)C(=O)N1 (centres undefined)	0.4%
CC(C)Oc1ccc(CC(=O)NNC(=S)Nc2ccc(Br)cc2)cc1	-8.54%
NC(=O)COC(=O)c1ccc2c(c1)C(=O)N(Cc1ccco1)C2=O	1.59%
COc1ccc(CC(=O)Nc2ccc(-c3nnc(-c4ccc(C)cc4)o3)cc2)cc1	58.3% (active)
C/C(=N\NC(=O)CCn1nc(C)cc1C)C(C)(C)C	-0.8%
O=C(NCc1cccs1)c1cc(-c2ccccn2)nc2ccc(Br)cc12	18.8%
C=C1c2c(Cl)ccc(O)c2C(O)=C2C(=O)[C@]3(O)C(O)=C(C(N)=O)C(=O)[C@@H](N(C)C)[C@@H]3[C@@H](O)C12 (some centres undefined)	94.6% (active)
CCCCN(C)CCNC(=O)CSCc1ccc(C)cc1	1.5%
c1ccc(CSc2nnc(-c3ccco3)c(-c3ccco3)n2)cc1	113% (active)
CCN(CC)c1ccc(NC(=O)c2ccc(Cl)nc2)cc1	-2.12%
O=C1CSC(=S)N1/N=C/c1ccc(O)c([N+](=O)[O-])c1	76.8% (active)
CCCn1nc(C(=O)OCc2nc(N)nc(Nc3ccccc3C)n2)c2ccccc2c1=O	-3.44%
O=C(CCC(=O)N1CCCC1)Nc1ccc([N+](=O)[O-])cc1	0.7%
CCOc1ccccc1NC(=S)C(=C([O-])c1ccc2c(c1)OCCO2)[n+]1ccc(CC)cc1	-14.6%
CC(C)CCNC(=O)c1ccc2c(Cl)c3c(nc2c1)CCC3	-1.49%
COc1cc(NC(=O)CCNC(=O)Cn2ccc3ccccc3c2=O)cc(OC)c1OC	-1.53%
CN(Cc1ccc2nsnc2c1)Cc1nc(Cc2cccc(F)c2)no1	14.7%

Structure (SMILES)	inhibition (reported as % activation of signal)
CC(=O)N1CCc2cc(Br)cc(S(=O)(=O)CCC(=O)Nc3c(C)n(C)n(-c4ccccc4)c3=O)c21	0.99%
COc1ccc(Cl)cc1NC(=O)CCS(=O)(=O)c1ccc(Br)cc1	94.1% (active)
CCc1ccc(OC2(C)CCN(CCOc3ccc(C)cc3)C2)cc1 (centres undefined)	1.94%
CC1CCN(CCCNC(=O)CN2C(=O)CSc3ccc(S(=O)(=O)N4CCCCC4)cc32)CC1	0.73%
COc1cccc2cc(C(C)N(CCCN3CCOCC3)C(=O)Nc3ccc(Cl)cc3)oc12 (centres undefined)	0.19%
CC1CCN(C(=O)CCc2nnc3ccc(NCc4ccco4)nn23)CC1	-2.17%
COc1cccc(NC(=O)c2ccc3c(SCC(=O)O)c4c(nc3c2)CCCC4)c1	9.48%
C=Cc1ccc(C(=O)N2CCCC(CCC(=O)N3CCN(c4ccccn4)CC3)C2)cc1 (centres undefined)	80.1% (active)
O=C(c1cccs1)N1CCC(c2nc3ccccc3s2)CC1	73.8% (active)
O=c1c2cc([N+](=O)[O-])ccc2nc2n1CCC2	2.73%
CCOC(=O)C(NC(=O)CC(C)C)(Nc1sc2c(c1C(N)=O)CCCC2)C(F)(F)F (centres undefined)	85.2% (active)
CC(=O)OC[C@@H]1CN(Cc2ccccc2)C[C@H](n2cnc3c(NCc4ccco4)ncnc32)O1	-4.87%
O=C(CCc1n[nH]c(=O)[nH]c1=O)N/N=C/c1ccc(Br)o1	5.93%
CN1C(=O)c2cccc3c(N)ccc(c23)C1=O	68.8% (active)
CC1(Oc2ccc(Cl)cc2)CCN(Cc2csc3ccccc23)C1 (centres undefined)	1.6%
COc1ccc2sc(-c3ccc(S(C)(=O)=O)cc3)c(-c3ccc(C(N)=O)cc3)c2c1	86.5% (active)
CN(Cc1nc2ccc(F)cc2[nH]1)Cc1nc(CC2CC2)no1	52.1% (active)
CC(C)c1cc(C(=O)N/N=C/c2ccoc2)c(O)c(C(C)C)c1	13.8%
Cc1cc([N+](=O)[O-])ccc1NS(=O)(=O)c1ccccc1	3.46%
CCCn1c(C)cc(/C=C(\C#N)C(=O)OCC(=O)Nc2cc(OC)c(OC)c(OC)c2)c1C	-3.49%
N#Cc1c(N2CCCCC2)nc(N)c2c(N)nc(SCC(=O)O)cc12	52.1% (active)
CC(C)Cc1nc(Cl)c(C#N)c2c1CCC2	3.27%
CCOc1cccc(/C=N/N2C(=O)CSC2=S)c1O	-12.4%

Structure (SMILES)	inhibition (reported as % activation of signal)
N#Cc1cccc(NC(=O)COC(=O)c2ccccc2C(=O)c2ccc(Cl)c([N+](=O)[O-])c2)c1	-3.9%
CCOc1ccc2[nH]c(=S)sc2c1	0.55%
O=C(Nc1nc(-c2ccco2)c(-c2ccco2)s1)c1ccco1	80.6% (active)
CSc1ccc(CNC(=O)C2(C)CCCN2C)cc1 (centres undefined)	9.6%
Cc1ccc(C(=O)O)cc1-c1ccc(/C=C2\SC(=O)N(CC(=O)Nc3ccc4c(c3)OCO4)C2=O)o1	12.5%
O=C1COc2ccc(NC(=O)N3CCN(c4ccc(F)cc4)CC3)cc2N1	-6.06%
Cc1cc(C)c(C(=O)CSc2nc(C)cc(=O)[nH]2)c(C)c1	-2.03%
CCOc1cc(NC(=O)c2ccco2)c(OCC)cc1NC(=O)COc1ccccc1	67.3% (active)
COc1ccc(CCNC(=O)CC2SC(=Nc3cc(C)cc(C)c3)NC2=O)cc1OC (centres undefined)	1.89%
CNc1ccc(SC#N)cc1	-16.1%
CCN(CC)S(=O)(=O)c1ccc(NC(=O)c2cccnc2Cl)c(NC(=O)c2cccnc2Cl)c1	-0.07%
COc1cc(C(=O)Nc2cc(C(F)(F)F)ccc2-n2cncn2)cc(OC)c1OC	-2.48%
CCCn1nc(C(=O)NNC(=O)CCOc2ccccc2OCC)c2ccccc2c1=O	0.9%
CCOC(=O)Cc1csc(NC(=O)COc2ccc3c(C)cc(=O)oc3c2)n1	-0.49%
CC(C)CC(CCc1ccccc1)OS(N)(=O)=O (centres undefined)	4.1%
Cc1cccc(C(=O)N2CCC(c3nc4ccccc4s3)CC2)c1	-3.99%
O=c1[nH]c(SCc2cccc(F)c2)nc2ccccc12	-0.9%
N#Cc1c(NC(=O)CCCN2C(=O)c3ccccc3C2=O)oc(-c2ccccc2)c1-c1ccccc1	-7.82%
COc1ccc(-n2c(SCC(=O)Nc3sc4c(c3C#N)CCCC4)nnc2-c2ccc(O)cc2)cc1	67.7% (active)
O=C(CCN1C(=O)C2C3C=CC(C3)C2C1=O)Nc1ccccc1F (centres undefined)	75.5% (active)
CSC1=NC2(C)CCCCC2C12C=CC(=O)C=C2 (centres undefined)	-0.69%
CS(=O)(=O)N(CC(=O)N1CCN(c2ccc(F)cc2)CC1)C1CCCCC1	0.1%
C/C=C\C=C\C(=O)N1CC2(CC(c3cccc(NC(=O)/C(C)=C\C)c3)=NO2)C[C@H]1C(N)=O (some centres undefined)	-7.28%

Structure (SMILES)	inhibition (reported as % activation of signal)
CC1(C)C2CC=C(/C=N/NC(=O)c3ccc(Cl)cc3)C1C2 (centres undefined)	2.7%
CCN(Cc1ccncc1)C(=O)CCc1ccccc1	-1.63%
CSc1ccc(CNC(=O)c2ccc(NC(=O)C3=CSCCO3)cc2)cc1	62.1% (active)
O=C(c1ccccc1Cl)N(Cc1ccccc1F)N1C(=O)CCCC1=O	1.73%
CCN1CCN(C(=O)N[C@@H](C(=O)N[C@@H]2C(=O)N3C(C(=O)O)=C(CSc4nnnn4C)CS[C@H]23)c2ccc(O)cc2)C(=O)C1=O	1.74%
CC(C)(C)C1C/C(=C/c2ccco2)C(=O)/C(=C/c2ccco2)C1 (centres undefined)	95.9% (active)
CC(C)Oc1ccc(S(=O)(=O)N2CCOCC2)cc1NC(=O)C1CCCC1	4.21%
O=C(COC(=O)c1ccc(F)cc1F)Nc1ncccn1	67.4% (active)
Cc1ccc(-n2c(SCC(=O)N3CCC(C(=O)O)CC3)nc3ccccc3c2=O)cc1C	-1.54%
C[C@@H]1CN([C@H](C)CO)C(=O)CCCn2cc(nn2)CO[C@H]1CN(C)S(C)(=O)=O	2.33%
CC(=O)Nc1ccc(S(=O)(=O)Nc2cc(C)cn(Cc3ccc(C)cc3)c2=O)cc1	-4.47%
CC1CCCCN1C(=O)CCS(=O)(=O)Cc1ccccc1 (centres undefined)	-2.02%
CSc1ccccc1NC(=O)C(C)N1C(=O)c2ccccc2S1(=O)=O (centres undefined)	-0.34%
CCCCc1nc2cc(C(=O)N3CCCCC3CCO)ccc2o1 (centres undefined)	0.96%
Cc1cccc(CC(=O)N2CCN=C2SCc2ccc([N+](=O)[O-])cc2)c1	-5.45%
COc1cccc(CC2(CO)CCCN(Cc3ccc(OC(F)F)cc3)C2)c1 (centres undefined)	1.47%
O=C(NCCCN1CCOCC1)c1ccccc1NS(=O)(=O)c1ccc(F)cc1	0.01%
O=S(=O)(c1cccc(-c2nnc(SC(F)F)n2-c2ccccc2)c1)N1CCCCC1	-1.8%
O=C(NC(Cc1ccccc1)C(=O)O)/C(=C\c1ccccc1)NC(=O)c1ccco1 (centres undefined)	-3.34%
Cc1cc2c(cc1C)N1C(=O)c3cc4ccccc4cc3NC(=O)C1C(=O)N2 (centres undefined)	40.5%
